Test results as given in the supplement of paper PMC13380429.

How the values were obtained:
[1] = test system: Vero E6 infected with SARS-CoV-2; test: morphology score (similarity to uninfected cells); higher = more like uninfected cells; settings: 24 h
[2] = test system: Vero E6 infected with SARS-CoV-2; test: SARS-CoV-2 infection rate relative to infected DMSO; higher = more infection, active = 60 or less; settings: 24 h

Compound | morphology score [1] | SARS-CoV-2 infection rate [2]
O=C(O)c1cccnc1Nc1cccc(C(F)(F)F)c1 [niflumic-acid] (10 µM) | 0.127 | 104% (inactive)
CN(C)/N=N/c1[nH]cnc1C(N)=O [dacarbazine] (10 µM) | 0.135 | 87% (inactive)
CC(=O)OCC(=O)[C@H]1CC[C@H]2[C@@H]3CC[C@H]4C[C@H](O)CC[C@]4(C)[C@H]3C(=O)C[C@]12C [alfadolone-acetate] (10 µM) | -0.231 | 116% (inactive)
COc1cc2c(c(OC)c1OC)-c1c(cc3c(c1OC)OCO3)C[C@H](C)[C@@](C)(O)C2 [schisandrol-B] (10 µM) | -0.0659 | 106% (inactive)
CC(=O)N(CC(C)C(=O)O)c1c(I)cc(I)c(N)c1I (stereo not drawn) [iocetamic-acid] (10 µM) | 0.0591 | 97% (inactive)
CC[N+](CC)(CC)CCC(O)(c1ccccc1)C1CCCCC1 (stereo not drawn) [tridihexethyl] (10 µM) | -0.09 | 110% (inactive)
O=C(/C=C/c1cccc(S(=O)(=O)Nc2ccccc2)c1)NO [belinostat] (10 µM) | 0.0182 | 97.5% (inactive)
CC(C)(CO)c1cc2cc(NC(=O)C3(c4ccc5c(c4)OC(F)(F)O5)CC3)c(F)cc2n1C[C@@H](O)CO [tezacaftor] (10 µM) | -0.0125 | 108% (inactive)
C=Cc1cc(O)cc2nc(-c3ccc(O)c(F)c3)oc12 [prinaberel] (10 µM) | 0.143 | 96.5% (inactive)
CNc1cc2c(Nc3cccc(Br)c3)ncnc2cn1 (10 µM) | -0.276 | 112% (inactive)
CCOC(=O)Nc1ccc(NCc2ccc(F)cc2)cc1N [Retigabine] (10 µM) | 0.067 | 106% (inactive)
CN(CCCN1c2ccccc2CCc2ccccc21)CC(=O)c1ccc(Cl)cc1 [lofepramine] (10 µM) | -0.0945 | 114% (inactive)
CC(=O)OC[C@H]1O[C@@](COC(C)=O)(O[C@H]2O[C@H](COC(C)=O)[C@@H](OC(C)=O)[C@H](OC(C)=O)[C@H]2OC(C)=O)[C@@H](OC(C)=O)[C@@H]1OC(C)=O [sucrose-octaacetate] (10 µM) | 0.0471 | 103% (inactive)
CN1C(=O)N(C)C2C1N(C)C(=O)N2C (stereo not drawn) [mebicar] (10 µM) | 0.0884 | 107% (inactive)
Nc1nc(NC[C@H]2CC[C@H](CNS(=O)(=O)c3cccc4ccccc34)CC2)nc2ccccc12 (0.833333 µM) | -0.0427 | 93.5% (inactive)
CCO[C@@H]1OC(=O)C[C@@H]1NC(=O)[C@@H]1CCCN1C(=O)[C@@H](NC(=O)c1ccc(N)c(Cl)c1)C(C)(C)C (10 µM) | 0.0386 | 116% (inactive)
O=C(NOCCO)c1cc(CN2OCCCC2=O)c(F)c(F)c1Nc1ccc(I)cc1F (0.833333 µM) | -0.175 | 96.5% (inactive)
C[C@]12CCC(=O)C=C1CC[C@@H]1[C@@H]2[C@@H](O)C[C@@]2(C)[C@H]1CC[C@]2(O)C(=O)CO [hydrocortisone] (10 µM) | -0.144 | 122% (inactive)
OCc1ccc(O[C@@H]2O[C@H](CO)[C@@H](O)[C@H](O)[C@H]2O)cc1 [gastrodin] (10 µM) | 0.19 | 106% (inactive)
COCC1=C(C(=O)O)N2C(=O)[C@@H](NC(=O)/C(=N\OC)c3csc(N)n3)[C@H]2SC1 [cefpodoxime] (10 µM) | 0.105 | 104% (inactive)
CC(=O)N[C@H]1[C@H]([C@H](O)[C@H](O)CO)OC(C(=O)O)=C[C@@H]1NC(=N)N [zanamivir] (10 µM) | 0.113 | 108% (inactive)
Oc1ccc(-c2c(-c3ccccc3)nn3c(C(F)(F)F)cc(C(F)(F)F)nc23)cc1 (10 µM) | 0.0465 | 104% (inactive)
O=C(O)c1cc(/N=N/c2ccc(O)c(C(=O)O)c2)ccc1O [olsalazine] (10 µM) | 0.062 | 104% (inactive)
CCC[C@@H]1CC2=CC(=O)CC[C@]2(C)[C@H]2CC[C@@]3(C)[C@@H](CC[C@@]3(O)CCC(=O)O)[C@H]12 (10 µM) | 0.105 | 104% (inactive)
CC(C)[C@H](N)C(=O)OCCOCn1cnc2c(=O)nc(N)[nH]c21 [valaciclovir] (10 µM) | -0.0293 | 116% (inactive)
NC[C@H]1CC[C@H](C(=O)O)CC1 [tranexamic-acid] (10 µM) | 0.0762 | 108% (inactive)
COc1cc(Nc2c(C#N)cnc3cc(OCCCN4CCN(C)CC4)c(OC)cc23)c(Cl)cc1Cl [bosutinib] (10 µM) | 0.00987 | 96.5% (inactive)
CC(CNC(=O)c1cccnc1)NC(=O)c1cccnc1 (stereo not drawn) [nicaraven] (10 µM) | -0.02 | 114% (inactive)
COc1ccc2cccc(N3CCN(CCNC(=O)c4ccc(F)cc4)CC3)c2c1 (10 µM) | 0.241 | 103% (inactive)
